Data taken from PubChem BioAssay (Tox21).
Records with an inconclusive call do not appear. Active and inactive are the calls of the source. Calls come from the whole dose curve; as a rule, active = well fitted curve in the direction sought with a large enough effect in the repeat runs; inconclusive = weak or mixed curves; inactive = no such curve, though single readings can be large; an effect the other way counts as inactive or inconclusive.

Experiments:
[1] = qHTS RealTime-Glo MT Cell Viability Assay in HEK293 cells - 16 hour (AID 1224872); note: nearly all actives have a fitted effect of over 50% in size; note: potency is the fitted concentration of half-maximal effect; for activity change, negative = cytotoxicity: top concentration of the series differs between compounds
Outline: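 Cells + reagent dispensed (600 cells/well, HEK293) → 5 h at 37 C/5% CO2 → 23 nL compound in DMSO pinned → 40 h at 37 C → luminescence read at 0, 8, 16, 24, 32, 40 h.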

[2] = qHTS RealTime-Glo MT Cell Viability Assay in HepG2 cells - 8 hour (AID 1224873); note: nearly all actives have a fitted effect of over 55% in size
Outline: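 Real-time viability: cells seeded at 600 per well together with NanoLuc and cell-permeant prosubstrate, compounds added after 5 h incubation. Luminescence tracked at 0, 8, 16, 24, 32 and 40 h of exposure.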

[3] = qHTS RealTime-Glo MT Cell Viability Assay in HEK293 cells - 40 hour (AID 1224874); conditions: RealTime-Glo luminescence; max response: stronger effect = lower value; note: nearly all actives have a fitted effect of over 50% in size; note: potency is the fitted concentration of half-maximal effect
Outline: (§1)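 Measured as luminescence from the same continuously cultured HEK293 wells at successive time points (0, 8, 16, 24, 32, 40 h) after compound addition. Reagent present from seeding; dosing at 5 h; incubation 37 C.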

[4] = A CellTox Green Cytotoxicity Assay to monitor cytotoxicity in HEK293 cells - 24 hour (AID 1224875); note: series mostly up to about 77 µM; nearly all actives have a fitted effect of over 45% in size
Outline: (§2)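 Homogeneous no-lysis format: HEK293 cell suspension mixed with CellTox Green reagent, seeded, incubated 5 h at 37 C/5% CO2, then dosed by pintool with compound in DMSO.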

[5] = A CellTox Green Cytotoxicity Assay to monitor cytotoxicity in HepG2 cells - 16 hour (AID 1224876); note: nearly all actives have a fitted effect of over 45% in size
Outline: (§3)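 Fluorescent DNA-binding dye, 600 HepG2 cells/well, 5 h preincubation then compound in DMSO; same plates read at 0–40 h, 37 C.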

[6] = qHTS RealTime-Glo MT Cell Viability Assay in HepG2 cells - 32 hour (AID 1224877); note: nearly all actives have a fitted effect of over 55% in size
Outline: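 Real-time, nonlytic viability: 600 HepG2 cells/well mixed with NanoLuc enzyme plus prosubstrate; 5 h settle, compound (DMSO) added by pintool; luminescence monitored over 40 h at 37 C.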

[7] = A CellTox Green Cytotoxicity Assay to monitor cytotoxicity in HepG2 cells - 24 hour (AID 1224878); note: nearly all actives have a fitted effect of over 45% in size
Outline: as §3

[8] = A CellTox Green Cytotoxicity Assay to monitor cytotoxicity in HepG2 cells - 40 hour (AID 1224879); note: nearly all actives have a fitted effect of over 40% in size
Outline: as §3

[9] = qHTS RealTime-Glo MT Cell Viability Assay in HEK293 cells - 0 hour (AID 1224880); note: top concentration of the series differs between compounds; nearly all actives have a fitted effect of over 45% in size
Outline: as §1

[10] = A CellTox Green Cytotoxicity Assay to monitor cytotoxicity in HEK293 cells - 32 hour (AID 1224881); note: nearly all actives have a fitted effect of over 40% in size
Outline: as §2
% is set by controls: 0 for no effect and ±100 for the full control effect.

NC1CCN(c2nc3c(cc2F)c(=O)c(C(=O)O)cn3-c2ccc(F)cc2F)C1 (stereo not given)
inactive: Potency [1] | Potency [2] | max response [3] -1.98% | Potency [4] | Potency [5] | Potency [6] | Potency [7] | Potency [8] | Potency [9] | Potency [10]

CCc1nn(C2CCCCC2)c2cc(C3(C#N)CCC(C(=O)O)CC3)ccc12 (stereo not given)
inactive: Potency [1] | Potency [2] | max response [3] 0.457% | Potency [4] | Potency [5] | Potency [6] | Potency [7] | Potency [8] | Potency [9] | Potency [10]

CC(C)c1cccc(C(C)C)c1NC(=O)NS(=O)(=O)c1cc(C(C)(C)O)co1
inactive: Potency [1] | Potency [2] | max response [3] 6.33% | Potency [4] | Potency [5] | Potency [6] | Potency [7] | Potency [8] | Potency [9] | Potency [10]

Cc1ccccn1
inactive: Potency [1] | Potency [2] | max response [3] 4.7% | Potency [4] | Potency [5] | Potency [6] | Potency [7] | Potency [8] | Potency [9] | Potency [10]

CC(=O)OCCc1ccccc1
inactive: Potency [1] | Potency [2] | max response [3] 10.1% | Potency [4] | Potency [5] | Potency [6] | Potency [7] | Potency [8] | Potency [9] | Potency [10]

O=C(C(=O)c1ccc(Br)cc1)c1ccc(Br)cc1
inactive: activity change, negative = cytotoxicity [1] 5.77% [at 15.8 µM] | viability change, negative = cytotoxic [2] -3.19% [at 15.8 µM] | max response [3] 0.201% | activity change [4] -0.496% [at 15.8 µM, stronger effect = higher value] | cytotoxicity increase [5] -6.44% [at 15.8 µM] | activity change, negative = cytotoxic [6] 2.16% [at 15.8 µM] | cytotoxicity [7] -10% [at 15.8 µM] | cytotoxicity increase [8] -10.2% [at 15.8 µM] | activity change, negative = cytotoxicity [9] -3.2% [at 15.8 µM] | cytotoxicity increase [10] -0.258% [at 15.8 µM]

O=C(NN1CCCC1)NS(=O)(=O)c1ccc(Cl)cc1
inactive: Potency [1] | Potency [2] | max response [3] 15.3% | Potency [4] | Potency [5] | Potency [6] | Potency [7] | Potency [8] | Potency [9] | Potency [10]

N[C@H]1C(O)O[C@H](CO)[C@H](O)[C@@H]1O (stereo not given in full)
inactive: Potency [1] | Potency [2] | max response [3] 9.12% | Potency [4] | Potency [5] | Potency [6] | Potency [7] | Potency [8] | Potency [9] | Potency [10]

C=C(C)C(=O)OC(C)C
inactive: Potency [1] | Potency [2] | max response [3] 6% | Potency [4] | Potency [5] | Potency [6] | Potency [7] | Potency [8] | Potency [9] | Potency [10]

CC(C)(C)c1cc(CCC(=O)OCC(COC(=O)CCc2cc(C(C)(C)C)c(O)c(C(C)(C)C)c2)(COC(=O)CCc2cc(C(C)(C)C)c(O)c(C(C)(C)C)c2)COC(=O)CCc2cc(C(C)(C)C)c(O)c(C(C)(C)C)c2)cc(C(C)(C)C)c1O
inactive: Potency [1] | Potency [2] | max response [3] 0.256% | Potency [4] | Potency [5] | Potency [6] | Potency [7] | Potency [8] | Potency [9] | Potency [10]

C#CCOC(=O)[C@@H](C)Oc1ccc(Oc2ncc(Cl)cc2F)cc1
inactive: Potency [1] | Potency [2] | max response [3] -16.3% | Potency [4] | Potency [5] | Potency [6] | Potency [7] | Potency [8] | Potency [9] | Potency [10]

CCOC(=O)CC(C)C
inactive: Potency [1] | Potency [2] | max response [3] 6.18% | Potency [4] | Potency [5] | Potency [6] | Potency [7] | Potency [8] | Potency [9] | Potency [10]

C=CC[N+]1([C@H]2C[C@H]3[C@@H]4CC[C@H]5C[C@H](OC(C)=O)[C@@H](N6CCCCC6)C[C@]5(C)[C@H]4CC[C@]3(C)[C@H]2OC(=O)CC)CCCCC1
inactive: Potency [1] | Potency [2] | max response [3] -20.7% | Potency [4] | Potency [5] | Potency [6] | Potency [7] | Potency [8] | Potency [9] | Potency [10]

Oc1ccc2c(c1)OCO2
inactive: Potency [1] | Potency [2] | max response [3] -2.1% | Potency [4] | Potency [5] | Potency [6] | Potency [7] | Potency [8] | Potency [9] | Potency [10]

CCN(CCO)CCCC(C)Nc1ccnc2cc(Cl)ccc12 (stereo not given)
inactive: activity change, negative = cytotoxicity [1] 2.31% [at 6.97 µM] | viability change, negative = cytotoxic [2] 4.72% [at 6.97 µM] | max response [3] -1.22% | activity change [4] -1.16% [at 6.97 µM, stronger effect = higher value] | cytotoxicity increase [5] 19.7% [at 6.97 µM] | activity change, negative = cytotoxic [6] 2.34% [at 6.97 µM] | cytotoxicity [7] 14.8% [at 6.97 µM] | cytotoxicity increase [8] 10.5% [at 6.97 µM] | activity change, negative = cytotoxicity [9] 3.38% [at 6.97 µM] | cytotoxicity increase [10] -1.54% [at 6.97 µM]

CCN(CC)CCNC(C(=O)OCCC(C)C)c1ccccc1 (stereo not given)
inactive: Potency [1] | Potency [2] | max response [3] -10.1% | Potency [4] | Potency [5] | Potency [6] | Potency [7] | Potency [8] | Potency [9] | Potency [10]

OCCC1CCCCN1 (stereo not given)
inactive: Potency [1] | Potency [2] | max response [3] -19.6% | Potency [4] | Potency [5] | Potency [6] | Potency [7] | Potency [8] | Potency [9] | Potency [10]

OC(CCN1CCCCC1)(c1ccccc1)C1CCCCC1 (stereo not given)
inactive: Potency [1] | Potency [2] | max response [3] -21.9% | Potency [4] | Potency [5] | Potency [6] | Potency [7] | Potency [8] | Potency [9] | Potency [10]

Cc1c(Cn2ccnc2)c2ccccc2n1CCC(=O)O
inactive: Potency [1] | Potency [2] | max response [3] 4.63% | Potency [4] | Potency [5] | Potency [6] | Potency [7] | Potency [8] | Potency [9] | Potency [10]

Cc1nc2ccccc2n1Cc1ccc(Cl)cc1
inactive: Potency [2] | Potency [4] | Potency [5] | Potency [6] | Potency [7] | Potency [8] | Potency [9] | Potency [10]
active: Potency [1] 3.01 µM | Potency [3] 1.69 µM
